# Data: PubChem BioAssay AID2732 (Emory University Molecular Libraries Screening Center, 2010)
# Screen size: about 220,000 compounds; about 8,200 (3.7%) were called active. The full list was thinned out, with actives kept by preference. Values without a mark were called inactive.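 Rule for the calls: active = compounds that reduced the stress-induced luciferase reporter signal by more than about 70% of percent inhibition (limit read from the data); inactive = the rest.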
# Test: blockers of ER-stress CHOP reporter expression – cell-based, unfolded protein response, luciferase reporter, primary screen (AID 2732);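 note: 0% = tunicamycin plus vehicle and 100% = wells without tunicamycin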
# Details: CHO-K1 CHOP-promoter luciferase, tunicamycin-induced, 15-18 h; at 10 µM; active compounds read high
row,Structure (SMILES),inhibition
1,Cc1onc(NC(=O)c2ccc([N+](=O)[O-])o2)c1Br,-20.6%
2,Nc1nc(Nc2ccccc2)nc(NCCO)c1[N+](=O)[O-],-4.79%
3,COc1cccc(C(=O)Nc2nc3ccc(S(C)(=O)=O)cc3s2)c1,8.18%
4,CCN1C(=O)/C(=C\N2CCN(c3ccccc3)CC2)SC1=S,23.4%
5,CC1=CC2=NC(=O)/C(=C/c3coc4ccccc4c3=O)C(=N)N2O1,10%
6,CC(C)n1c(CN2CCN(Cc3ccccc3)CC2)nc2ccccc21,-0.64%
7,COc1ccc(NS(=O)(=O)c2ccc(Oc3c(C#N)cccc3C#N)cc2)cc1,54.8%
8,CCOC(=O)N1CCN(C(=O)c2ccc3c(c2)N(Cc2ccc(C)cc2)CCS3)CC1,76.8% (active)
9,Cc1nc2sc(C(=O)c3ccccc3)c(N)c2c2c1CCCC2,0.62%
10,CNC(=S)NNC(=O)c1ccc(N(C)C)cc1,-5.96%
11,COC(C[C@H](O)CC(=O)COCc1ccccc1)OC,17.8%
12,FC(F)(F)c1cc(-c2ccco2)nc(N2CCOCC2)n1,101% (active)
13,N#C/C(=C\c1ccc(-c2cccc([N+](=O)[O-])c2)o1)C(=O)NCCN1CCOCC1,27.9%
14,Cc1coc2cc3oc(=O)c(CCC(=O)O)c(C)c3cc12,-3.28%
15,O=S(=O)(c1ccc(F)cc1)N1CCN(Cc2ccccc2C(F)(F)F)CC1,88% (active)
16,CCOC(=O)C1=C(O)CSC1=Nc1cccc(Cl)c1,12.7%
17,CCCCN1C(=O)/C(=C2/C=CC=CN2C)SC1=S,-3.04%
18,CC(=O)OCCOCn1cnn2c(=O)c(Br)c(C)nc12,7.79%
19,COc1ccc(-c2nc(-c3ccccc3)no2)c(OC)c1,81.4% (active)
20,Cc1cc(N)n(-c2ccc(S(=O)(=O)N3CCCC3)cc2[N+](=O)[O-])n1,7.68%
21,CC1(C)COC(c2cccn2Cc2ccccc2Cl)=N1,71.8% (active)

row,Structure (SMILES),inhibition
1,CCn1c(SCC(=O)Nc2cccc(F)c2)nnc1-c1cc2cc(Br)ccc2o1,72.8% (active)
2,COc1ccc(CCNCC(O)Cn2ccc3ccccc32)cc1OC (configuration not stated),7.33%
3,CC(C)Cc1nc(Cl)c(C#N)c2c1CCC2,17.9%
4,Cn1nccc1NS(=O)(=O)c1ccc(F)cc1,-5.82%
5,O=C1C=C(c2ccc(Cl)cc2)C(=O)N1Nc1ccccc1,108% (active)
6,CC1(C)CC(CNCCC(c2ccc(F)cc2)c2ccco2)CCO1 (configuration not stated),10.6%
7,COC(=O)c1sccc1NC(=O)CC1C(=O)NCCN1C(=O)Nc1ccc(F)cc1F (configuration not stated),12.3%
8,CCOc1ccc(-c2n[nH]c(C)c2-c2ccccn2)c(O)c1,9.43%
9,OC(c1nc2ccccc2[nH]1)C(O)C(O)C(O)c1nc2ccccc2[nH]1 (configuration not stated),4.88%
10,COCCCn1c(-c2cccs2)nc2nc3ccccc3nc21,-15%
11,CCOC(=O)c1ccc2c(c1)nc(C)n2CC,3.33%
12,CC(=O)Nc1ccc(S(=O)(=O)N2CCSCC2)cc1,-25.3%
13,CCc1ccc(Nc2ncc3c(n2)CC(c2ccco2)CC3=O)cc1 (configuration not stated),78.5% (active)
14,COc1c(N2CCN(C(=S)Nc3ccccc3F)C(C)C2)c(F)cc2c(=O)c(C(=O)O)cn(C3CC3)c12 (configuration not stated),2.97%
15,Cc1ccc(C2(c3ccc(C)cc3)NC(=O)N(Cc3c(C)noc3C)C2=O)cc1,92.8% (active)
16,COc1ccc(/C(C)=N/N2CCOCC2)c(O)c1,4.65%
17,O=C(c1ccc(CSc2ccccc2)cc1)N1CCCCCC1,23.8%
18,COc1ccccc1C(c1nnnn1C(C)(C)C)N1CCN(Cc2ccccc2)CC1 (configuration not stated),-9.46%
19,CCN1CCN(Cc2nc3c(c(=O)n(C)c(=O)n3C)n2CC(=O)c2ccccc2)CC1,6.1%
20,CCc1cc(Br)ccc1NC(=O)C1CCCO1 (configuration not stated),-17.3%
21,COc1ccc(Cn2cccc(NC(=O)Nc3ccc(C#N)cc3)c2=O)cc1,62.7%

row,Structure (SMILES),inhibition
1,O=C1NC[C@@H](Cc2ccc(O)cc2)N(CCc2cccc(F)c2)C1=O,-6.82%
2,NC(=O)C1(C(N)=O)OC1c1ccc(Cl)cc1Cl (configuration not stated),-9.68%
3,CCC(CC)C(=O)N1CC(=O)Nc2ccc(Br)cc2C1c1ccccc1 (configuration not stated),81.3% (active)
4,Cc1cc2c(cc1C)N(Cc1ccccc1)C1=NCCCN12,17.9%
5,COc1ccc(NC(=O)C2=NNC(=O)CC2)cc1S(=O)(=O)N1CCCCC1,14.5%
6,COc1ccccc1NC(=O)CCCc1c[nH]c2ccccc12,0.61%
7,O=C(Nc1ccc(N2CCOCC2)nc1)c1c(F)cccc1F,-6.02%
8,Cc1nn(Cc2ccc(Cl)c(Cl)c2)c(C)c1NC(=O)c1cc(C2CC2)on1,82.7% (active)
9,Cc1ccc2cc(/C=N/Nc3ccc(C(=O)O)cc3)c(Cl)nc2c1,-19%
10,CC(C)(C)NC(=O)NC(=O)COC(=O)C1(C)CC1(Cl)Cl (configuration not stated),6.38%
11,Cc1ccc(Nc2cc(C)nc3c(C)ccc([N+](=O)[O-])c23)cc1,71.4% (active)
12,Cc1ccc(-n2[nH]c(C)c(/C=N/N3C(=O)c4cccc5cccc(c45)C3=O)c2=O)cc1,36.5%
13,O=c1[nH]c2cccnc2n1-c1ccc([N+](=O)[O-])cc1,16.2%
14,CCOC(=O)c1c(C)[nH]c2c1-c1ccccc1C(=O)C2=O,108% (active)
15,C=CCNc1scc(-c2ccccc2)[n+]1CC=C,-28.4%
16,CCN(C(=O)COC(=O)c1ccc(COc2ccc3c(C)cc(=O)oc3c2)cc1)C1CCS(=O)(=O)C1 (configuration not stated),-17.9%
17,O=C(Nc1nnc(COc2ccccc2)s1)Nc1ccccc1F,96.7% (active)
18,CCCCCCCC(=O)OC(CN1CCCCCC1)CN1CCCC1=O (configuration not stated),4.3%
19,CCC(C)NC(=O)C1c2ccccc2Oc2ccccc21 (configuration not stated),-5.78%
20,O=c1c2ccccc2c(-c2ccc(Br)cc2)nn1Cc1ccccc1,36.9%
